Assay [1] in a line: Quantitative High-Throughput drug screen in 47 multiple myeloma cell lines against the NCATS MIPE library collection: L363_DSMZ cell viability assay (AID 1918984). Further: nearly all actives have a fitted effect of over 40% in size. The method in brief:
(§1)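 500 cells/well; MIPE 4.0 drugs pin-transferred; 48 h, 37C, 5% CO2. CellTiter-Glo, 5 min RT, luminescence. Controls: DMSO 100%, media 0%.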

The nature of assay [2]: Quantitative High-Throughput drug screen in 47 multiple myeloma cell lines against the NCATS MIPE library collection: OPM1_PLB cell viability assay (AID 1918989). Further: nearly all actives have a fitted effect of over 40% in size. The method in brief:
as §1

The nature of assay [3]: Quantitative High-Throughput drug screen in 47 multiple myeloma cell lines against the NCATS MIPE library collection: U266_ATCC cell viability assay (AID 1919864). Further: nearly all actives have a fitted effect of over 35% in size. Summed up: as §1
The nature of assay [4]: Quantitative High-Throughput drug screen in 47 multiple myeloma cell lines against the NCATS MIPE library collection: KMS34_JCRB cell viability assay (AID 1918985). Further: nearly all actives have a fitted effect of over 40% in size. The method in brief:
as §1

Assay [5] is described as follows: Quantitative High-Throughput drug screen in 47 multiple myeloma cell lines against the NCATS MIPE library collection: XG6_PLB cell viability assay (AID 1919865). Further: nearly all actives have a fitted effect of over 40% in size. The method in brief:
as §1

The nature of assay [6]: Quantitative High-Throughput drug screen in 47 multiple myeloma cell lines against the NCATS MIPE library collection: XG1_PLB cell viability assay (AID 1919866). Further: nearly all actives have a fitted effect of over 35% in size. Summed up:
as §1

Assay [7] is described as follows: Quantitative High-Throughput drug screen in 47 multiple myeloma cell lines against the NCATS MIPE library collection: VP6_DJ cell viability assay (AID 1919867). Further: nearly all actives have a fitted effect of over 40% in size. The method in brief: as §1
A short description of assay [8]: Quantitative High-Throughput drug screen in 47 multiple myeloma cell lines against the NCATS MIPE library collection: OCIMY7_PLB cell viability assay (AID 1918987). Further: nearly all actives have a fitted effect of over 65% in size. Summed up: as §1
Assay [9] is described as follows: Quantitative High-Throughput drug screen in 47 multiple myeloma cell lines against the NCATS MIPE library collection: OCIMY5_PLB cell viability assay (AID 1918988). Further: nearly all actives have a fitted effect of over 65% in size. Summed up: as §1
Assay [10] in a line: Quantitative High-Throughput drug screen in 47 multiple myeloma cell lines against the NCATS MIPE library collection: SKMM1_PLB cell viability assay (AID 1919863). Further: nearly all actives have a fitted effect of over 35% in size. Conditions: SKMM1 myeloma viability, CellTiter-Glo ATP, 48 h; viability: stronger effect = lower value. Summed up:
as §1

Results filed as inconclusive are left out. Values without a mark were called inactive. Calls of active or inactive are those of the source. The call rests on the fitted dose curve; in most records, active means well fitted cell-killing curve with a large enough effect; inconclusive means small, poorly fitted or top-dose-only effect, or effect the other way; inactive means no such curve, though single readings can be large or run the other way.

The record followed here is PubChem BioAssay (NCATS).
Potency means the concentration at half of the fitted maximal effect.

Consider `Cc1ccc(C(=O)Nc2ccc(S(=O)(=O)O)c3cc(S(=O)(=O)O)cc(S(=O)(=O)O)c23)cc1NC(=O)c1cccc(NC(=O)Nc2cccc(C(=O)Nc3cc(C(=O)Nc4ccc(S(=O)(=O)O)c5cc(S(=O)(=O)O)cc(S(=O)(=O)O)c45)ccc3C)c2)c1`, for which the Potency entry in [1] and in assay [3] was “inactive” throughout. Further, in [2], the Potency was 833 nM (active).
Consider `Cn1c(=O)c2c(ncn2C)n(C)c1=O`, for which the Potency entry in assay [1], in [4], in [3], in assay [5], in assay [6] and in assay [7] was “inactive” throughout.
Turning to `CCN1CCCC1CNC(=O)c1cc(S(=O)(=O)CC)c(N)cc1OC` (stereo not drawn), the Potency entry in assay [4], in [8], in assay [9], in assay [2], in assay [3] and in assay [5] was “inactive” in each case. For the same molecule, the Potency result in assay [6] and in assay [7] was “inactive” in each case.
Take `CC[C@@]1(O)C(=O)OCc2c1cc1n(c2=O)Cc2cc3c(CN(C)C)c(O)ccc3nc2-1`: the Potency was 3320 nM (active) in assay [4]; 148 nM (active) in assay [8]; 5900 nM (active) in [9]; 9350 nM (active) in [2]; 13200 nM (active) in assay [3]; 13.2 nM (active) in assay [5]. The Potency is 74.3 nM (active) in assay [6] and 1480 nM (active) in [7].
With `CN(C)CCOC(c1ccccc1)c1ccccc1`, the Potency result in [4] was “inactive”. Also, the Potency is 18700 nM (active) in [8], 7430 nM (active) in [6] and 6620 nM (active) in assay [7].
Consider `CC(C)C(=O)Nc1ccc([N+](=O)[O-])c(C(F)(F)F)c1`, for which the Potency entry in assay [4] is “inactive”. In addition, the Potency in [8] is 2960 nM (active); in assay [9], 1480 nM (active); in assay [2] it was 8330 nM (active); in assay [3], 4690 nM (active); in [5], 1050 nM (active); in assay [6] it was 1870 nM (active). The Potency in [7] is 3320 nM (active).
As for `CCC1(c2ccccc2)C(=O)NCNC1=O`, the Potency entry in assay [4] was “inactive”. The Potency in assay [8] was 3320 nM (active); in assay [2], 8330 nM (active); in [3], 2960 nM (active); in assay [5] it was 2090 nM (active); in [6], 2960 nM (active); in assay [7], 4690 nM (active).
On to `CC(C)Cc1ccc(C(C)C(=O)O)cc1` (stereo not drawn), for which the Potency result in [4], in [8], in [9], in [2] and in assay [6] was “inactive” each time. For the same molecule, the Potency in assay [5] was 6450 nM (active).
`O=C(Nc1ccc([N+](=O)[O-])cc1Cl)c1cc(Cl)ccc1O`: the Potency is 1050 nM (active) in assay [1]; 1660 nM (active) in [4]; 1660 nM (active) in assay [9]; 833 nM (active) in assay [2]; 1320 nM (active) in assay [5]; 935 nM (active) in assay [6]. In assay [7], the Potency is 743 nM (active).
Turning to `O=C1c2c(O)ccc(O)c2C(=O)c2c(NCCNCCO)ccc(NCCNCCO)c21`, the Potency was 2960 nM (active) in assay [4]; 1050 nM (active) in assay [8]; 1320 nM (active) in assay [9]; 935 nM (active) in assay [2]; 2960 nM (active) in assay [10]; 1050 nM (active) in assay [3]. The Potency in assay [5] is 118 nM (active); in assay [6], 332 nM (active); in assay [7] it was 662 nM (active).
In the case of `CC[N+](CC)(CC)CCOc1cccc(OCC[N+](CC)(CC)CC)c1OCC[N+](CC)(CC)CC`, the Potency result in assay [4], in [8], in assay [2], in assay [3], in [5] and in assay [6] was “inactive” each time.
`CN(CCOc1ccc(NS(C)(=O)=O)cc1)CCc1ccc(NS(C)(=O)=O)cc1`: the Potency result in [4], in assay [8], in assay [2], in assay [3] and in assay [6] was “inactive” each time. Moreover, in assay [5], the Potency was 13200 nM (active).
On to `Cc1ccc(-c2cc(C(F)(F)F)nn2-c2ccc(S(N)(=O)=O)cc2)cc1`, for which the Potency in assay [4] is 1320 nM (active); in assay [8], 20900 nM (active); in assay [9], 20900 nM (active).
As for `CC(C)NCC(O)COc1ccc(CCOCC2CC2)cc1` (stereo not drawn), the Potency entry in assay [1], in [9], in assay [2] and in [6] was “inactive” in each case. Further, the Potency in assay [4] was 5900 nM (active).
For the molecule `Cn1cnc2c1c(=O)[nH]c(=O)n2C`, the Potency is 7430 nM (active) in assay [1]; 16600 nM (active) in assay [4]; 5900 nM (active) in assay [8]; 14800 nM (active) in assay [9]; 10500 nM (active) in assay [2]; 23500 nM (active) in assay [3]. The Potency in [5] was 16600 nM (active); in assay [6], 14800 nM (active).
For `CC#C[C@]1(O)CC[C@H]2[C@@H]3CCC4=CC(=O)CCC4=C3[C@@H](c3ccc(N(C)C)cc3)C[C@@]21C`, the Potency in assay [1] was 2640 nM (active); in assay [4], 1320 nM (active); in [8], 1180 nM (active); in [9], 833 nM (active); in assay [2], 1480 nM (active); in [3], 662 nM (active). For the same molecule, the Potency in assay [5] is 264 nM (active); in [6], 743 nM (active); in [7], 833 nM (active).
